For some of these results: Entries with a potency or affinity are not part of this list. Activity calls are given as the source filed them. Unless noted, no rule for the calls is given here.
Key:
[1] = antimalarial activity against Dd2 strain (AID 2302;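 active = growth inhibition above 50% at the single 2 µM test dose, taken to imply half-maximal potency below 2 µM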;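 also: 0% = DMSO untreated growth and 100% = chloroquine plus artemisinin killed control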); details: P. falciparum Dd2 in RBCs, LDH growth readout, 72 h; at 2 µM; hits give high values
[2] = human hepatoma cell viability loss – ATP luminescence, cytotoxicity control for P. falciparum antimalarial project, primary screen (AID 2303;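 active = inhibition above 50%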;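 also: 0% = DMSO wells and 100% = digitonin-killed cells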); details: HepG2 viability, 24-48 h, at 10 µM, hits give high values
[3] = target: L-lactate dehydrogenase (Plasmodium falciparum (isolate CDC / Honduras)) (UniProt Q27743); assay: PfLDH activity inhibition – cell lysate, 3D7 strain, counter-screen for P. falciparum growth inhibition project (AID 2304);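 also: 0% = vehicle and 100% = reference inhibitor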; details: P. falciparum 3D7 crude extract, LDH APAD/NBT absorbance; at 2 µM; hits give high values
[4] = inhibition of 3D7 malaria parasite growth – strain 3D7 (AID 2306);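 also: 0% = DMSO wells and 100% = chloroquine plus artemisinin control wells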; details: P. falciparum 3D7 erythrocytic growth, LDH absorbance, 72 h; at 2 µM; hits give high values
[5] = target: Calcium-dependent protein kinase 1 (Plasmodium falciparum (isolate 3D7)) (UniProt P62344); assay: PfCDPK1 kinase inhibitors, biochemical, TCAMS library (AID 1159585; cut-off not given, nearly all actives have IC50 up to about 0.98 µM;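 also: inhibitors leave more ATP so luminescence rises with inhibition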); details: recombinant PfCDPK1, Kinase-Glo ATP depletion luminescence
[6] = target: Plasmodium falciparum protein kinase 6 (PK6, PF3D7_1337100) (UniProt Q8IDW1); assay: PfPK6 kinase inhibitors, biochemical, TCAMS library (AID 1159586); details: recombinant PfPK6, Kinase-Glo ATP depletion luminescence
[7] = target: Protein kinase 7 (PK7), Plasmodium falciparum 3D7 (PF3D7_0213400) (UniProt Q7YTF7); assay: inhibition of Plasmodium PK7 catalytic activity – biochemical, TCAMS antimalarial set, Kinase-Glo luminescence (AID 1159587); details: recombinant PfPK7, Kinase-Glo ATP depletion luminescence
[8] = target: Calcium-dependent protein kinase 4 (Plasmodium falciparum (isolate 3D7)) (UniProt Q8IBS5); assay: PfCDPK4 kinase inhibitors, biochemical, TCAMS library (AID 1159588; cut-off not given, nearly all actives have IC50 up to about 0.91 µM); details: recombinant PfCDPK4, Kinase-Glo ATP depletion luminescence
Chain of Calcium-dependent protein kinase 4 (Plasmodium falciparum (isolate 3D7)) (Q8IBS5 whole entry, looked up): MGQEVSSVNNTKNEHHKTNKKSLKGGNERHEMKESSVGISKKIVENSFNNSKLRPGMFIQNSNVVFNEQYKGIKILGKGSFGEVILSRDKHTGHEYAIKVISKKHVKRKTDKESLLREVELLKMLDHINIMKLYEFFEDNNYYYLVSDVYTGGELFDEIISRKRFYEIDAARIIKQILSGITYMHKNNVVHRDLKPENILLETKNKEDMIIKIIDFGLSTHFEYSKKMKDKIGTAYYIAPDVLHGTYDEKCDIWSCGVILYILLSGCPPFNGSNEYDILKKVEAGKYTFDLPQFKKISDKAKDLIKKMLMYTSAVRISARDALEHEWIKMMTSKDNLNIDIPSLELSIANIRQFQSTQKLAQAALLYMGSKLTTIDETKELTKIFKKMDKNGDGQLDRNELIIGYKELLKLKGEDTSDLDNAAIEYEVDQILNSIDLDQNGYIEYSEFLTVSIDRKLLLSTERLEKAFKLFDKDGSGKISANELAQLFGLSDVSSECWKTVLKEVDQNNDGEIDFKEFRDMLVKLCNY

Chain of Calcium-dependent protein kinase 1 (Plasmodium falciparum (isolate 3D7)) (P62344 whole entry, looked up): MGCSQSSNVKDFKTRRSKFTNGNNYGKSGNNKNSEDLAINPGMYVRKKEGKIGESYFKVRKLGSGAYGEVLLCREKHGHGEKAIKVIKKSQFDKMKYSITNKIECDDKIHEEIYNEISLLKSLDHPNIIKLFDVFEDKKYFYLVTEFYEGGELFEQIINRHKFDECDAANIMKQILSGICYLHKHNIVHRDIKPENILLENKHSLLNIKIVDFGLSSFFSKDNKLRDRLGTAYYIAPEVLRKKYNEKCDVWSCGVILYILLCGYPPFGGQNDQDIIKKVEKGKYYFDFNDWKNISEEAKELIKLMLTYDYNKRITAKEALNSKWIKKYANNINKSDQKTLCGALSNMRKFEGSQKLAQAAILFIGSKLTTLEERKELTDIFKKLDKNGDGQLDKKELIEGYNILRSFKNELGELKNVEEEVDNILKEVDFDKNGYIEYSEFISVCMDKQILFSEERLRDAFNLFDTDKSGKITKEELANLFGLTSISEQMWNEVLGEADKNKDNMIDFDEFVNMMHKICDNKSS
Chain of L-lactate dehydrogenase (Plasmodium falciparum (isolate CDC / Honduras)) (Q27743 whole entry, looked up): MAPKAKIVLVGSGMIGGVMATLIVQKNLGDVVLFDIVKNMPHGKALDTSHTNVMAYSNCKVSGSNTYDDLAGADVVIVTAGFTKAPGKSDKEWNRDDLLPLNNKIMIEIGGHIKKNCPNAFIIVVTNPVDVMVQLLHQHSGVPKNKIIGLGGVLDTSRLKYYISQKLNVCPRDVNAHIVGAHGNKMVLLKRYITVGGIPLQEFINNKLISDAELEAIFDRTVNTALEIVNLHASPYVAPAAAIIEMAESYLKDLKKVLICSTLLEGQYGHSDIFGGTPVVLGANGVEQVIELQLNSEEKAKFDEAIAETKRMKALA
Chain of Plasmodium falciparum protein kinase 6 (PK6, PF3D7_1337100) (Q8IDW1 1-305): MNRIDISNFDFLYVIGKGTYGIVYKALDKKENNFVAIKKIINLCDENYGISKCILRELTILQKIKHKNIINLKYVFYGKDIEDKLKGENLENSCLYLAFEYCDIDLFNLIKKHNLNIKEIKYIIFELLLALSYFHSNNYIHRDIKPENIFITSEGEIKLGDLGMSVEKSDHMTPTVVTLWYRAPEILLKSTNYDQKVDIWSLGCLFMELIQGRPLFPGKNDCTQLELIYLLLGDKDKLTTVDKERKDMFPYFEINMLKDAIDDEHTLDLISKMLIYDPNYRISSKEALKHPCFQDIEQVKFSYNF
Chain of Protein kinase 7 (PK7), Plasmodium falciparum 3D7 (PF3D7_0213400) (Q7YTF7 1-343): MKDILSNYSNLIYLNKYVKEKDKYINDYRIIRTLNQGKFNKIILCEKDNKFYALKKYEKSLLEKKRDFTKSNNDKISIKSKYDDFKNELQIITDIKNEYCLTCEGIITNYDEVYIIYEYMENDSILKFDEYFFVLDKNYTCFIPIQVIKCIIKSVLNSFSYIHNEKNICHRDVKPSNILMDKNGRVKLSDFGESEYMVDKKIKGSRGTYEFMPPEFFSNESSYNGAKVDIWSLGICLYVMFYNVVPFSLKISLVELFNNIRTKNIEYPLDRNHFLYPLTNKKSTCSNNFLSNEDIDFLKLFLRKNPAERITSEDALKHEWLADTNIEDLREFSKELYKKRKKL

CS(=O)(=O)c1ccc(CCNCc2ccc(-c3ccc(CN(C(=O)C4CC(=O)c5ccccc54)C4Cc5ccccc5C4)cc3)nc2)cc1 (stereo not given)
inactive: growth inhibition [1] 21% | inhibition [2] 5% | inhibition [3] -7% | outcome [5] | outcome [6] | outcome [7] | outcome [8]
active: growth inhibition [4] 90%

Cc1cc(NC2CCCC2)nc(Nc2ccc(F)cc2)n1
active: growth inhibition [1] 74% | growth inhibition [4] 100%
inactive: inhibition [2] 22% | inhibition [3] -3% | outcome [5] | outcome [6] | outcome [7] | outcome [8]

CN(CCCNc1ccc(C(=O)Nc2ccc(C(F)(F)F)cc2)cc1[N+](=O)[O-])Cc1ccccc1
active: growth inhibition [4] 100%
inactive: growth inhibition [1] 48% | inhibition [2] 25% | inhibition [3] -9% | outcome [5] | outcome [6] | outcome [7] | outcome [8]

CN(C)CCOc1ccc2c(=O)cc(CCc3cccc(F)c3F)n(CC(=O)N(C)Cc3ccc(-c4ccc(C(F)(F)F)cc4)cc3)c2c1
inactive: inhibition [2] 33% | inhibition [3] 2% | outcome [5] | outcome [6] | outcome [7] | outcome [8]
active: growth inhibition [1] 60% | growth inhibition [4] 90%

O=C(O)c1cccc2c(-c3ccncc3)cccc12
active: growth inhibition [4] 97%
inactive: growth inhibition [1] 1% | inhibition [2] 29% | inhibition [3] -1% | outcome [5] | outcome [6] | outcome [7] | outcome [8]

CC(=O)Nc1ncc(C(=O)Nc2cccc(-c3cccc(-c4nc5ccc(F)cc5[nH]4)c3)c2)s1
active: growth inhibition [1] 93% | growth inhibition [4] 101%
inactive: inhibition [2] 27% | inhibition [3] 5% | outcome [5] | outcome [6] | outcome [7] | outcome [8]

O=C(Nc1ccc(-c2ccccc2)cc1)Nc1cccc(Cn2cnc(N3CCCNCC3)cc2=O)c1
inactive: growth inhibition [1] 13% | inhibition [2] 8% | inhibition [3] 4% | outcome [5] | outcome [6] | outcome [7] | outcome [8]
active: growth inhibition [4] 88%

CCOc1cc(C(=O)Nc2ccccc2N2CCN(S(C)(=O)=O)CC2)cc(OCC)c1OCC
inactive: inhibition [2] -1% | inhibition [3] -2% | outcome [5] | outcome [6] | outcome [7] | outcome [8]
active: growth inhibition [1] 80% | growth inhibition [4] 91%

Fc1ccc(-c2cncc(-c3ccc(F)cc3)n2)cc1
active: growth inhibition [1] 94% | growth inhibition [4] 99%
inactive: inhibition [2] 7% | inhibition [3] 2% | outcome [5] | outcome [6] | outcome [7] | outcome [8]

COc1ccc(N2CCN(CCCCNC(=O)c3ccc(/C=C/c4ccc(Cl)c(Cl)c4)cc3)CC2)c(OC)c1
inactive: inhibition [3] -8% | outcome [5] | outcome [6] | outcome [7] | outcome [8]
active: growth inhibition [1] 51% | inhibition [2] 51% | growth inhibition [4] 101%

CC(C)C[C@H](Nc1ccnc(NCC2CCCCC2)n1)C(=O)NCCOc1ccccc1
inactive: inhibition [2] 37% | inhibition [3] 3% | outcome [5] | outcome [6] | outcome [7] | outcome [8]
active: growth inhibition [1] 73% | growth inhibition [4] 89%

O=C(NCc1ccco1)c1ccc(CN2CCN(C(c3ccccc3)c3ccccc3)CC2)cc1
inactive: inhibition [2] 6% | inhibition [3] -1% | outcome [5] | outcome [6] | outcome [7] | outcome [8]
active: growth inhibition [1] 92% | growth inhibition [4] 96%

Cc1noc(C)c1C(=O)N1CCc2cc3nccc(N4CCN5CCC[C@H]5C4)c3cc21
inactive: growth inhibition [1] 9% | inhibition [2] 7% | inhibition [3] -5% | outcome [5] | outcome [6] | outcome [7] | outcome [8]
active: growth inhibition [4] 93%

Cc1cc(-c2ccc(CNC3CCN(C)CC3)cc2)ccc1S(=O)(=O)NCc1ccccc1
active: growth inhibition [1] 97% | inhibition [2] 52% | growth inhibition [4] 100%
inactive: inhibition [3] 5% | outcome [5] | outcome [6] | outcome [7] | outcome [8]

CC(=O)OC[C@H]1O[C@@H](C#Cc2ccccc2)[C@H](OC(C)=O)[C@@H](OC(C)=O)[C@@H]1OC(C)=O
inactive: inhibition [2] 5% | inhibition [3] 0% | outcome [5] | outcome [6] | outcome [7] | outcome [8]
active: growth inhibition [1] 90% | growth inhibition [4] 95%

CS(=O)(=O)c1ccc(CCNCc2ccc(-c3ccc(CNC4Cc5ccccc5C4)cc3)nc2)cc1
active: growth inhibition [1] 80% | growth inhibition [4] 100%
inactive: inhibition [2] 18% | inhibition [3] -3% | outcome [5] | outcome [6] | outcome [7] | outcome [8]

Cc1cnc(-c2ccc(NC(=O)c3coc4ccc(N5C[C@@H](C)N(C)[C@@H](C)C5)cc34)cc2)o1
active: growth inhibition [4] 96%
inactive: growth inhibition [1] 39% | inhibition [2] 18% | inhibition [3] 1% | outcome [5] | outcome [6] | outcome [7] | outcome [8]

O=C(Nc1cccc(-c2cccc(-c3nc4ccc(F)cc4[nH]3)c2)c1)c1csnn1
inactive: growth inhibition [1] 29% | inhibition [2] 23% | inhibition [3] -4% | outcome [5] | outcome [6] | outcome [7] | outcome [8]
active: growth inhibition [4] 95%

Cc1ccc(-c2ccc3c(c2)C=C(C(=O)NC2CCN(CCNC(=O)c4cccs4)CC2)CCC3)cc1
active: growth inhibition [4] 90%
inactive: growth inhibition [1] 30% | inhibition [2] 27% | inhibition [3] -1% | outcome [5] | outcome [6] | outcome [7] | outcome [8]

CC(C)C[C@@H](/C=N/NC(N)=O)NC(=O)[C@H](CC(C)C)NC(=O)[C@H](CC(C)C)NC(=O)OCc1ccccc1
active: growth inhibition [1] 99% | growth inhibition [4] 100%
inactive: inhibition [2] 41% | inhibition [3] -1% | outcome [5] | outcome [6] | outcome [7] | outcome [8]

— PubChem BioAssay
